Bioassay records (PubChem BioAssay)
Shown are actives, neighbours in structure and some others; about 3.1% of the full set was active somewhere.
Rin1-Abl PPI inh = blocks binding of human Rin1 to Abl; inhibition, % at 7.35 µM; 0.4% of 360,000 active; TR-FRET Rin1/Abl binding, biochemical; in the data active = inhibition above about 5%, passing the limit was not always enough
LEDGF integ inh = blocks HIV-1 LEDGF/p75-dependent DNA integration; TR-FRET IN-LEDGF/p75 DNA integration, Eu/Cy5; inhibition, % at 3.7 µM; 0.64% of 370,000 active;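 active = inhibition above the screen-wide mean plus 3 SD, cut at about 13% in these data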;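 note: signal is the Cy5 over europium emission ratio at 671 and 618 nm; 0% = plate median of compound wells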
UHRF1 MBD2 ctr = UHRF1 methyl-DNA binding inhibition; Q96T88; UHRF1 binding to methylated oligo, TR-FRET; inhibition, % at 4.4 µM; 0.75% of 370,000 active;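 note: UHRF1 SRA domain binding a hemimethylated CpG hairpin DNA probe; 0% = median of test compound wells and 100% = reference inhibitor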
Neddyl block = inhibitors of human cullin neddylation; P61081+Q13564; TR-FRET cullin neddylation, biochemical; calls only at 25 µM; 0.58% of 360,000 active; in the data active = inhibition above about 36%
proKLK7 act = proKLK7 (human) activation, primary screen; P49862; purified proKLK7, EDANS-DABCYL substrate fluorescence; 100% is mature enzyme control, 0% vehicle; activation, % at 7 µM; 0.9% of 370,000 active;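 active = activation above the mean of all tested compounds plus 3 SD, computed per campaign excluding outliers beyond control limits, cut at about 13% in these data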
MBD2 DNA inh = inhibitors of human MBD2 binding to methylated oligonucleotide | Q9UBB5 | TR-FRET | inhibition, % at 4.4 µM | 0.31% of 370,000 active | AID 686964; in the data active = inhibition above about 13%
UHRF1 DNA bind = UHRF1 methyl-oligo binding inhibition as MBD2 counter-screen. shares compounds with MBD2 DNA inh. UHRF1 binding to methylated oligonucleotide, TR-FRET. inhibition, % at 4.4 µM. 25% of 1,000 active;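 note: UHRF1 SRA domain binding a labeled hemimethylated CpG hairpin DNA; 0% = vehicle only and 100% = reference inhibitor with vehicle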
MBD2 confirm = MBD2-DBD methyl-DNA binding inhibition, TR-FRET confirmation | inhibition, % at 4.4 µM | TR-FRET MBD2-DBD binding to methylated oligonucleotide | shares compounds with MBD2 DNA inh | 26% of 1,000 active; in the data active = inhibition above about 14%
IN multimer up = activates HIV-1 integrase multimerization in LEDGF counter-screen; shares compounds with LEDGF integ inh; TR-FRET HIV-1 integrase multimerization, biochemical; activation, % at 7.7 µM; 17% of 2,000 active; AID 1053131; in the data active = activation above about 8.9%
TR-FRET interf = TR-FRET optical interference, LEDGF/p75 integration counter-screen; shares compounds with LEDGF integ inh; TR-FRET optical interference counterscreen, HIV-1 IN multimerization; inhibition, % at 7.7 µM; 2,000 tested, under 10 active; AID 1053135;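 active = inhibition above the mean over all tested compounds plus 3 SD, which no compound reached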;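 note: 0% = integrase with antibodies and DMSO and 100% = antibodies without integrase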
IN-LEDGF confirm = confirmation of HIV-1 LEDGF/p75-dependent integration inhibitors. TR-FRET LEDGF/p75-dependent HIV-1 integration, biochemical. inhibition, % at 3.7 µM. shares compounds with LEDGF integ inh. 36% of 2,000 active; in the data active = inhibition above about 14%
* marks the source's active call; other numbers are inactive results; i = inactive; x = no result given. Cut-off read from the data, not from the text of the source, unless noted: active = inhibition above about 21%; inactive = the rest.

SMILES	Rin1-Abl PPI inh	LEDGF integ inh	UHRF1 MBD2 ctr	Neddyl block	proKLK7 act	MBD2 DNA inh	UHRF1 DNA bind	MBD2 confirm	IN multimer up	TR-FRET interf	IN-LEDGF confirm
COC(=O)C(=C/C(C)=C/c1cccnc1)C(=O)OC	1	-1	16	i	-1	2	x	x	x	x	x
Cc1ccc2[nH]c3c(c2c1)CCCC3=O	-2	0	-1	x	6	-1	x	x	x	x	x
COc1ccc(-c2cc(=O)oc3c(C)c(OCC(=O)N(C)C)ccc23)cc1	3	-3	2	i	2	4	x	x	x	x	x
O=S(=O)(c1ccc2nc(-c3ccco3)c(-c3ccco3)nc2c1)N1CCOCC1	0	67*	30*	i	-1	14*	17	-2	1	-5	45*
Cc1ccc(S(=O)(=O)c2cc3c(=O)n4ccccc4nc3n(CCCN3CCOCC3)c2=N)cc1C	-12	3	-4	x	5	-9	x	x	x	x	x
CC1(C)CCCN(C(=O)c2coc(=O)c(Br)c2)C1	2	22*	62*	i	-10	18*	101*	65*	16*	-83	65*
CCCCNC(=S)N/N=C/c1ccc(C)s1	2	-2	-4	i	-1	-1	x	x	x	x	x
COc1cc(C)c2c(c1C=O)Oc1c(c(C)c(O)c3c1C(O)OC3=O)OC2=O (configuration not stated)	2	90*	65*	i	1	31*	24*	9	1	-3	92*
CCOc1ccc(NC(=O)CN(C)C(=O)c2cc3c(s2)CCC3)cc1OCC	1	16*	27*	i	-1	17*	24*	20*	14*	-69	18*
COC(=O)[C@]12C[C@H](CC(=O)N3CCSCC3)C(=O)N(CCC3=CCCCC3)C1=C[C@H](C(C)C)O[C@@H]2C1CC1	x	0	0	x	0	0	x	x	x	x	x
Cc1cccc(OCC(=O)Nc2ccc(C(=O)Nc3ccccc3C(=O)O)cc2)c1C	-3	-3	6	i	0	10	x	x	x	x	x
O=C(/C=C/c1ccco1)NC(=S)Nc1ccc(C(=O)O)cc1	3	63*	87*	i	0	48*	75*	30*	37*	-133	53*
O=[N+]([O-])c1cccc(I)c1	x	65*	88*	x	0	59*	1	6	-2	12	-2
O=C(C[C@H]1CC[C@@H](NS(=O)(=O)c2ccccc2)[C@@H](CO)O1)NCc1ccc(Cl)c(Cl)c1	x	0	-1	i	1	-6	x	x	x	x	x
NC(=O)c1ccc(Oc2ccc(C(N)=O)cc2)cc1	-2	-3	4	i	0	-4	x	x	x	x	x
CCOC(=O)CSc1nc2sc(C)c(C)c2c(=O)n1C	-3	0	1	i	0	2	x	x	x	x	x
COC(=O)c1ccccc1NC(=O)CN1CCN(c2ccccn2)CC1	3	6	1	i	0	-10	x	x	x	x	x
CC(C)NC(=O)C(=O)NCC(c1ccc2c(c1)OCO2)N1CCOCC1 (configuration not stated)	-1	5	28*	i	0	14*	3	1	x	x	x
COc1cccc(N2CC(C(=O)Nc3ccc(F)cc3)CC2=O)c1 (configuration not stated)	1	4	-3	i	1	-2	x	x	x	x	x
CCNC(=O)N1c2ccc(OCC)cc2C(C)=CC1(C)C	2	7	-7	i	-40	-1	x	x	x	x	x
